Out of some 5,500 compounds screened, about 2,000 (36%) were called active. Roughly 18% stayed inconclusive and do not appear here. Rule as the data show it: active = normalized growth mostly below about 0.91 (no sharp cut-off); inconclusive = no clear call, values can overlap the other calls; inactive = mostly above about 0.92. The list shows a part of the results.
Assay: chemical genetic growth profiling, strain panel (AID 1159580);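 also: tested at 20 µM; growth read once vehicle control cultures reached saturation at 30 °C; 1 = growth at the plate median or of vehicle wells; lower values mean less growth of the strain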
Conditions: growth OD

Measured: normalized growth

CC(=O)Oc1ccccc1C(=O)Oc1ccccc1C(=O)O
inactive: S. cerevisiae deletion strains, locus YJR075W, strain HOC1, active compounds read low 1.02 | S. cerevisiae deletion strains, locus YKL009W, strain mrt4, active compounds read low 0.981 | S. cerevisiae deletion strains, locus YKL068W, active compounds read low 0.985 | S. cerevisiae deletion strains, locus YKL085W, strain MDH1 (second series), active compounds read low 0.998 | S. cerevisiae deletion strains, locus YKL085W, strain MDH1, active compounds read low 0.998 | S. cerevisiae deletion strains, locus YKL160W, strain elf1, active compounds read low 0.999 | S. cerevisiae deletion strains, locus YKL190W, strain CNB1, active compounds read low 1 | S. cerevisiae deletion strains, locus YKR001C, strain vps1, active compounds read low 0.979 | S. cerevisiae deletion strains, locus YKR026C, strain gcn3, active compounds read low 1.01 | S. cerevisiae deletion strains, locus YKR091W, strain srl3, active compounds read low 1 | S. cerevisiae deletion strains, locus YLL001W, strain dnm1, active compounds read low 1 | S. cerevisiae deletion strains, locus YLL026W, active compounds read low 1.01 | S. cerevisiae deletion strains, locus YLL041C, strain sdh2, active compounds read low 1 | S. cerevisiae deletion strains, locus YLR027C, strain aat2, active compounds read low 1.01 | S. cerevisiae deletion strains, locus YLR039C, strain RIC1, active compounds read low 0.983 | S. cerevisiae deletion strains, locus YLR058C, strain SHM2, active compounds read low 0.995 | S. cerevisiae deletion strains, locus YLR102C, strain apc9, active compounds read low 0.976 | S. cerevisiae deletion strains, locus YLR113W, strain HOG1, active compounds read low 0.977 | S. cerevisiae deletion strains, locus YLR221C, strain rsa3, active compounds read low 0.998 | S. cerevisiae deletion strains, locus YLR258W, strain gsy2, active compounds read low 0.994 | S. cerevisiae deletion strains, locus YLR262C, strain YPT6 (second series), active compounds read low 1 | S. cerevisiae deletion strains, locus YLR262C, strain YPT6, active compounds read low 0.969 | S. cerevisiae deletion strains, locus YLR268W, strain sec22, active compounds read low 1 | S. cerevisiae deletion strains, locus YLR320W, strain mms22, active compounds read low 0.998 | S. cerevisiae deletion strains, locus YLR330W, strain CHS5, active compounds read low 0.992 | S. cerevisiae deletion strains, locus YLR342W, strain FKS1 (second series), active compounds read low 0.99 | S. cerevisiae deletion strains, locus YLR342W, strain FKS1, active compounds read low 1 | S. cerevisiae deletion strains, locus YLR357W, strain rsc2, active compounds read low 1.01 | S. cerevisiae deletion strains, locus YLR370C, strain arc18, active compounds read low 1 | S. cerevisiae deletion strains, locus YLR371W, strain rom2, active compounds read low 0.975 | S. cerevisiae deletion strains, locus YLR384C, strain iki3, active compounds read low 0.995 | S. cerevisiae deletion strains, locus YLR418C, strain cdc73, active compounds read low 0.997 | S. cerevisiae deletion strains, locus YML016C, strain PPZ1, active compounds read low 0.996 | S. cerevisiae deletion strains, locus YML032C, strain rad52, active compounds read low 0.983 | S. cerevisiae deletion strains, locus YML120C, strain ndi1, active compounds read low 1.01 | S. cerevisiae deletion strains, locus YML124C, strain tub3, active compounds read low 0.992 | S. cerevisiae deletion strains, locus YMR058W, strain fet3, active compounds read low 1.01 | S. cerevisiae deletion strains, locus YMR078C, strain ctf18, active compounds read low 0.984 | S. cerevisiae deletion strains, locus YMR125W, strain sto1, active compounds read low 0.986 | S. cerevisiae deletion strains, locus YMR129W, active compounds read low 0.997 | S. cerevisiae deletion strains, locus YMR205C, strain PFK2, active compounds read low 0.998 | S. cerevisiae deletion strains, locus YMR223W, strain ubp8, active compounds read low 0.969 | S. cerevisiae deletion strains, locus YMR231W, strain pep5, active compounds read low 0.996 | S. cerevisiae deletion strains, locus YMR263W, strain SAP30, active compounds read low 1.01 | S. cerevisiae deletion strains, locus YMR307W, strain GAS1, active compounds read low 0.995 | S. cerevisiae deletion strains, locus YNL067W, strain RPL9B, active compounds read low 1.01 | S. cerevisiae deletion strains, locus YNL071W, strain lat1, active compounds read low 1.01 | S. cerevisiae deletion strains, locus YNL128W, strain TEP1, active compounds read low 1 | S. cerevisiae deletion strains, locus YNL153C, strain GIM3, active compounds read low 1.01 | S. cerevisiae deletion strains, locus YNL183C, strain NPR1, active compounds read low 0.921 | S. cerevisiae deletion strains, locus YNL209W, strain ssb2, active compounds read low 1.01 | S. cerevisiae deletion strains, locus YNL233W, strain BNI4, active compounds read low 0.999 | S. cerevisiae deletion strains, locus YNL248C, strain rpa49, active compounds read low 0.925 | S. cerevisiae deletion strains, locus YNL250W, strain rad50, active compounds read low 0.974 | S. cerevisiae deletion strains, locus YNL271C, strain bni1, active compounds read low 0.971 | S. cerevisiae deletion strains, locus YNL298W, strain CLA4, active compounds read low 0.979 | S. cerevisiae deletion strains, locus YNL307C, strain MCK1, active compounds read low 0.983 | S. cerevisiae deletion strains, locus YNL322C, strain KRE1 (second series), active compounds read low 0.998 | S. cerevisiae deletion strains, locus YNL322C, strain KRE1, active compounds read low 1 | S. cerevisiae deletion strains, locus YNR049C, strain mso1, active compounds read low 1.01 | S. cerevisiae deletion strains, locus YNR052C, strain pop2, active compounds read low 0.975 | S. cerevisiae deletion strains, locus YOL006C, strain TOP1, active compounds read low 1 | S. cerevisiae deletion strains, locus YOL012C, strain htz1 0.794 | S. cerevisiae deletion strains, locus YOL147C, strain pex11, active compounds read low 0.991 | S. cerevisiae deletion strains, locus YOR001W, strain rrp6, active compounds read low 0.972 | S. cerevisiae deletion strains, locus YOR061W, strain CKA2, active compounds read low 0.995 | S. cerevisiae deletion strains, locus YOR069W, strain VPS5, active compounds read low 0.992 | S. cerevisiae deletion strains, locus YOR070C, strain gyp1, active compounds read low 1.02 | S. cerevisiae deletion strains, locus YOR080W, strain dia2, active compounds read low 1 | S. cerevisiae deletion strains, locus YOR083W, strain WHI5, active compounds read low 1.01 | S. cerevisiae deletion strains, locus YOR106W, strain vam3, active compounds read low 1.01 | S. cerevisiae deletion strains, locus YOR136W, strain idh2, active compounds read low 0.978 | S. cerevisiae deletion strains, locus YOR144C, strain elg1, active compounds read low 0.991 | S. cerevisiae deletion strains, locus YOR184W, strain ser1, active compounds read low 0.971 | S. cerevisiae deletion strains, locus YOR231W, strain MKK1, active compounds read low 0.992 | S. cerevisiae deletion strains, locus YOR265W, strain rbl2, active compounds read low 1.03 | S. cerevisiae deletion strains, locus YOR270C, strain vph1, active compounds read low 1.01 | S. cerevisiae deletion strains, locus YOR290C, strain snf2, active compounds read low 0.974 | S. cerevisiae deletion strains, locus YOR316C, strain cot1, active compounds read low 0.978 | S. cerevisiae deletion strains, locus YPL051W, strain arl3, active compounds read low 1.03 | S. cerevisiae deletion strains, locus YPL055C, strain LGE1, active compounds read low 1.02 | S. cerevisiae deletion strains, locus YPL078C, strain atp4, active compounds read low 0.998 | S. cerevisiae deletion strains, locus YPL106C, strain sse1, active compounds read low 0.993 | S. cerevisiae deletion strains, locus YPL240C, strain hsp82, active compounds read low 1.01 | S. cerevisiae deletion strains, locus YPL241C, strain CIN2, active compounds read low 0.965 | S. cerevisiae deletion strains, locus YPL256C, strain CLN2, active compounds read low 0.992 | S. cerevisiae deletion strains, locus YPR119W, strain clb2, active compounds read low 0.991 | S. cerevisiae deletion strains, locus YPR141C, strain kar3, active compounds read low 0.975 | S. cerevisiae deletion strains, locus YPR163C, strain tif3, active compounds read low 0.987 | S. cerevisiae deletion strains, locus YPR167C, strain met16, active compounds read low 0.988 | S. cerevisiae deletion strains, strain wtn01, active compounds read low 0.998 | S. cerevisiae strains, strain wild type, active compounds read low 0.998

From PubChem BioAssay AID1159580 (chemical genetic matrix, 2015)
